Compounds without any hit were thinned out: in the full panel of roughly 83,000, 20% have a hit.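 How to read the values: 0–100, growth inhibition (40 = 60% inhibited); 0, no net growth; -100 to 0, cell death (-40 = 40% of starting cells died; -100 = all dead).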 A number with no mark means an inactive call. The source made the active and inactive calls. How the source made its calls: active means growth percent below 10; inactive means the rest.
Tests used:
Assay in all cases: NCI-60 one-dose screen, 48 h (100 = growth as untreated, 0 = no growth, -100 = all killed)
Settings in all cases: 10 µM unless noted
[1] = system: SR leukemia
[2] = system: RPMI-8226 leukemia
[3] = system: OVCAR-8 ovarian
[4] = system: OVCAR-5 ovarian
[5] = system: OVCAR-4 ovarian
[6] = system: SK-OV-3 ovarian
[7] = system: IGROV1 ovarian
[8] = system: OVCAR-3 ovarian
[9] = system: HS 578T breast
[10] = system: NCI/ADR-RES ovarian
[11] = system: T-47D breast
[12] = system: BT-549 breast
[13] = system: MDA-MB-435 melanoma
[14] = system: SW-620 colon
[15] = system: MCF7 breast
[16] = system: HCT-116 colon
[17] = system: HCC-2998 colon
[18] = system: KM12 colon

Row | Structure (SMILES) | growth [1] | growth [2] | growth [3] | growth [4] | growth [5] | growth [6] | growth [7] | growth [8] | growth [9] | growth [10] | growth [11] | growth [12] | growth [13] | growth [14] | growth [15] | growth [16] | growth [17] | growth [18]
1 | CS(=O)CC(=N\O)/C(CS(C)=O)=N\O (centres undefined) | 99.8% | 100% | 95.5% | 103% | 103% | 103% | 109% | 108% | 106% | 108% | 108% | 106% | 106% | 101% | 90.7% | 102% | 105% | 102%
2 | Cc1ccc(NCN2C(=O)c3ccccc3C2=O)c(C)n1 | 119% | 105% | 99.6% | 111% | 119% | 113% | 112% | 130% | 110% | 106% | 119% | 108% | 105% | 108% | 112% | 101% | 106% | 99.5%
3 | Nc1c(O)c(S(=O)(=O)O)c(O)c2c1C(=O)c1ccccc1C2=O | 13.8% | 11.5% | 27.8% | 42.8% | 26.1% | 22.9% | 19.2% | 8.87% (active) | 59.7% | 17.8% | 23.5% | 40% | 21.3% | 15.6% | 13.8% | 7.87% (active) | 31.8% | 5.95% (active)
4 | Cc1ccc(NC(=S)N2CCOCC2)cc1C | 108% | 102% | 104% | 102% | 102% | 97.9% | 103% | 104% | 94.7% | 110% | 92.1% | 102% | 83.2% | 109% | 104% | 89.5% | 109% | 101%
5 | COC(=O)C1(CC(C)=O)NC(=S)NC(=O)C1C#N (centres undefined) | 99.1% | 114% | 112% | 107% | 117% | 117% | 111% | 122% | 96.1% | 103% | 108% | 108% | 114% | 102% | 97.5% | 106% | 109% | 106%
6 | CC(=O)c1cccs1 | 92.9% | 110% | 102% | 103% | 106% | 99% | 110% | 103% | 99.2% | 95.6% | 90% | 97% | 109% | 108% | 94.6% | 97.4% | 98.4% | 102%
7 | C=C1C(=O)C2CCN1CC2 | 26.1% | 93.8% | 110% | 99.6% | 101% | 105% | 122% | 85.2% | 101% | 104% | 98% | 96.9% | 93.7% | 67.2% | 94.3% | 56.4% | 106% | 102%
8 | O=S(=O)(O)c1ccc(O)c(C2CCCCC2)c1 | 98.3% | 105% | 102% | 103% | 94.4% | 97.1% | 107% | 113% | 116% | 118% | 89.1% | 98.2% | 102% | 108% | 91.8% | 92.7% | 113% | 105%
9 | Nc1ncnc(Nc2ccc(C(F)(F)F)cc2)n1 | 102% | 109% | 102% | 99.8% | 107% | 100% | 100% | 113% | 108% | 104% | 96.8% | 98.2% | 99.9% | 109% | 96.6% | 95.3% | 101% | 105%
10 | COCC(N)=O | 98.3% | 103% | 108% | 101% | 120% | 105% | 114% | 106% | 103% | 111% | 98.4% | 93.2% | 105% | 99.7% | 102% | 99% | 110% | 98.9%
11 | COc1cc(C(=O)O)c(O)c(C(C)(C)C)c1 | 119% | 106% | 104% | 99.2% | 109% | 103% | 107% | 104% | 105% | 106% | 103% | 105% | 104% | 106% | 97.4% | 101% | 96.7% | 104%
12 | O=S(=O)(O)C(C(I)I)S(=O)(=O)O | 101% | 114% | 101% | 114% | 107% | 106% | 114% | 105% | 93.7% | 113% | 118% | 118% | 104% | 105% | 98.9% | 107% | 101% | 103%
13 | CC1CCC(C(C)(C)[N+](C)(C)C)CC1 (centres undefined) | 94% | 102% | 100% | 104% | 98.9% | 102% | 115% | 107% | 100% | 107% | 98.8% | 92.6% | 108% | 105% | 94.4% | 98.4% | 93.7% | 99.7%
14 | COC1OC(C(COC(C)=O)OC(C)=O)C(OC(C)=O)C(OC(C)=O)C1OC(C)=O (centres undefined) | 87.3% | 98.7% | 103% | 89.7% | 107% | 110% | 104% | 118% | 129% | 105% | 103% | 106% | 114% | 104% | 96% | 106% | 115% | 117%
15 | CC(=O)C1C(=O)C(=O)N(c2cccc([N+](=O)[O-])c2)C1=O (centres undefined) | 95.6% | 107% | 106% | 113% | 103% | 102% | 109% | 117% | 93.8% | 113% | 101% | 109% | 104% | 111% | 94.3% | 109% | 85.9% | 112%
16 | CCOC(=O)C(COS(C)(=O)=O)(COS(C)(=O)=O)C(=O)OCC | 90.9% | 110% | 103% | 105% | 107% | 104% | 104% | 106% | 104% | 103% | 103% | 106% | 104% | 110% | 98.7% | 104% | 106% | 107%
17 | c1ccc(Oc2c3ccccc3nc3ccccc23)cc1 | -0.679% (active) | -20.9% (active) | 23.7% | 35.3% | 15% | 39% | -9.18% (active) | -3.62% (active) | 12.2% | 47.6% | 56.2% | 25.2% | -5.48% (active) | 19.2% | 14.2% | -25.7% (active) | 20.9% | 0.624% (active)
18 | C=COC(=O)CCOCC(CC)CCCC (centres undefined) | 99.2% | 53.2% | 114% | 103% | 96.2% | 113% | 105% | 98% | 105% | 105% | 95.9% | 93.6% | 99.2% | 105% | 96.3% | 101% | 105% | 99.9%

Reference: PubChem BioAssay (NCI)
